# In PubChem BioAssay (EPA / NIEHS):
# Records with an inconclusive call do not appear. Active and inactive are the calls of the source. Rule for the calls: active = hit-call score of the fitted dose curve at least 0.9, where 1 is the maximum; inconclusive = response in the unintended direction; inactive = score below 0.9.
# Columns and labels:
# [1] = target: human Opioid Receptor Mu (Opiate Mu), OPRM1 (gene 4988) (UniProt P35372); experiment: NVS_GPCR_hOpiate_mu: NovaScreen (NVS) G Protein-Coupled Receptor Assay for human Opioid Receptor Mu (Opiate Mu) (AID 2283290);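 note: hits lower bound tracer signal versus DMSO meaning displacement of the ligand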
# Summary of the method: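 Cell-free radioligand binding to membranes from CHO cells expressing the receptor; bound tracer measured by filter-based scintillation counting 2.5 hours after dosing. Loss of signal versus DMSO baseline reflects displacement; primary screen at 25 uM in duplicate, actives followed up in concentration series.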
# [2] = target: human Peripheral-type Benzodiazepine Receptor (PBR), TSPO (gene 706) (UniProt P30536); experiment: NVS_MP_hPBR: NovaScreen (NVS) Membrane Protein Assay for human Peripheral-type Benzodiazepine Receptor (PBR) (AID 2283331);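 note: hits reduce radioligand binding relative to DMSO baseline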
# Summary of the method: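 Human colonic cell membranes were incubated with test chemical for 1 hour; radioligand binding was measured by filter-based scintillation counting. Primary screen ran in duplicate at 25 uM, with actives followed in concentration series; loss of signal versus DMSO baseline.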
# [3] = target: rat Peripheral-type Benzodiazepine Receptor (PBR), Tspo (gene 24230) (UniProt P16257); experiment: NVS_MP_rPBR: NovaScreen (NVS) Membrane Protein Assay for rat Peripheral-type Benzodiazepine Receptor (PBR) (AID 2283335)
# Summary of the method: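 Radioligand displacement, rat kidney membrane prep, 1 h exposure, filter-based scintillation read; DMSO baseline, loss-of-signal scored. Primary screen at 25 uM in duplicate, actives followed up in concentration series.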
# [4] = NVS_IC_rCaBTZCHL: NovaScreen (NVS) Ion Channel Assay for Calcium Channel, Type L, Benzothiazepine Site (CaBTZCHL) (AID 2283337)
# Method: NVS_IC_rCaBTZCHL is a biochemical, single-readout assay that uses extracted gene-proteins from Rat cortical membranes in a tissue-based cell-free assay. Measurements were taken 1.5 hours after chemical dosing in a 48-well plate.NVS_IC_rCaBTZCHL is one of one assay component(s) measured or calculated from the NVS_IC_rCaBTZCHL assay. It is designed to make measurements of radioligand binding, a form of binding reporter, as detected with scintillation counting signals by Filter-based radiodetection technology.Data from the assay component NVS_IC_rCaBTZCHL was analyzed into 1 assay endpoint. This assay endpoint, NVS_IC_rCaBTZCHL, was analyzed in the positive analysis fitting direction relative to DMSO as the negative control and baseline of activity. Using a type of binding reporter, loss-of-signal activity can be used to understand changes in the binding as they relate to the gene Cacna1a. Furthermore, this assay endpoint can be referred to as a primary readout, because the performed assay has only produced 1 assay endpoint. To generalize the intended target to other relatable targets, this assay endpoint is annotated to the ion channel intended target family, where the subfamily is calcium channel.
# Binding assays used specific radioligands (tritiated, iodinated) with non-radioactive competitive displacement ligands in agonist or antagonist protocols (as indicated) and various reference compounds and inhibitors to titrate specific binding to receptors and transporters. Most enzyme assays (CYPs, kinases, phosphatases, proteases, HDACs) used recombinant protein and specific substrates (fluorescence mostly, some colorimetric and radioactive) and inhibitors, followed by a biochemical separation of substrate and product. All assays for the biochemical HTS were initially run in duplicate at a single concentration (10 uM for CYP450 assays and 25 uM for all others). […] Each assay was run with positive and negative controls, and concurrent controls on every plate. […]
# [5] = target: rat Gamma-Aminobutyric Acid Type A Receptor, Non-Selective (GABAR-NonSelective), Gabra1 (gene 29705) (UniProt P62813); experiment: NVS_LGIC_rGABAR_NonSelective: NovaScreen (NVS) Ligand-Gated Ion Channel Assay for rat Gamma-Aminobutyric Acid Type A Receptor, Non-Selective (GABAR-NonSelective) (AID 2283326)
# Summary of the method: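 Radioligand displacement on rat whole-brain extract, 1 h, filter scintillation readout; signal loss fitted versus DMSO. Primary screen in duplicate at 25 uM; hits (e.g. ≥30% inhibition) retested in concentration-response up to 50 uM.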
# [6] = target: rat Thyrotropin Releasing Hormone Receptor (TRH), Trhr (gene 25570) (UniProt Q01717); experiment: NVS_GPCR_rTRH: NovaScreen (NVS) G Protein-Coupled Receptor Assay for rat Thyrotropin Releasing Hormone Receptor (TRH) (AID 2283329);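 note: hit means lower bound tracer signal versus DMSO baseline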
# Summary of the method: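 Cell-free radioligand binding on rat forebrain membranes; bound tracer measured by filter-based scintillation counting 4 hours after dosing. Loss of signal versus DMSO baseline indicates displacement; primary screen at 25 uM in duplicate, actives then run in concentration series.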
# [7] = target: Sodium channel protein type 1 subunit alpha (Rattus norvegicus) (UniProt P04774); experiment: NVS_IC_rNaCh_site2: NovaScreen (NVS) Ion Channel Assay for rat Sodium Channel, Site 2 (NaCh) (AID 2283322);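 note: hit means loss of radioligand binding signal relative to DMSO so AC50 marks displacement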
# Summary of the method: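 Membranes: rat forebrain. Format: competitive radioligand displacement, filter separation, scintillation readout, 1 h exposure. Primary screen in duplicate at 25 uM; actives retested in concentration series.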
# [8] = target: rat Neonicotinoid receptor (NNR), Chrna7 (gene 25302) (UniProt Q05941); experiment: NVS_LGIC_rNNR_BungSens: NovaScreen (NVS) Ligand-Gated Ion Channel Assay for rat Neonicotinoid receptor (NNR) (AID 2283315)
# Summary of the method: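 Radioligand displacement binding on rat cortical membranes, 2.5 h incubation, filtration and scintillation counting. Loss of specific binding fitted relative to DMSO.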
# Sequence of rat Thyrotropin Releasing Hormone Receptor (TRH), Trhr (gene 25570) (Q01717 whole entry, looked up): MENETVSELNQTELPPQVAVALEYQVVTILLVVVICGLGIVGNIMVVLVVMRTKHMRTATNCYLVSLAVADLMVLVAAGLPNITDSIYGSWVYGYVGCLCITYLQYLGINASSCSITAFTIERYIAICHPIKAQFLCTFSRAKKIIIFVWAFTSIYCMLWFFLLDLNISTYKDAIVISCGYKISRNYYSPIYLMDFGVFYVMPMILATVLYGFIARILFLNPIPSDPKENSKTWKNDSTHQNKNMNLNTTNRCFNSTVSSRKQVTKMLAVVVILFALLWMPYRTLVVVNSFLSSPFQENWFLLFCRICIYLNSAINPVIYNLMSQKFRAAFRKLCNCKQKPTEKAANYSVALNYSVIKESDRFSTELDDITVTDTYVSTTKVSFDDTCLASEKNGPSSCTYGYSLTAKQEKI
# Sequence of human Opioid Receptor Mu (Opiate Mu), OPRM1 (gene 4988) (P35372 whole entry, looked up): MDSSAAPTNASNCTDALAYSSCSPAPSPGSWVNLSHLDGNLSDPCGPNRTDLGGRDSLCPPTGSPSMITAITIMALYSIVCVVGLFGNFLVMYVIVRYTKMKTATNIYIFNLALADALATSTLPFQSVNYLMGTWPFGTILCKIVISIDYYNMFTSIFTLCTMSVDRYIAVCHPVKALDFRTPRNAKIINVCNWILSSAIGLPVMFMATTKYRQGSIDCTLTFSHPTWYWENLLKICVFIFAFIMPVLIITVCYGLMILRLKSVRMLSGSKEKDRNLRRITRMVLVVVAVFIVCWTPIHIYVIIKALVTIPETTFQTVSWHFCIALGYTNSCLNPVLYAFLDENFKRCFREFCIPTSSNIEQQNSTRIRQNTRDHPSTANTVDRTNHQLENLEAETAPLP
# Sequence of rat Neonicotinoid receptor (NNR), Chrna7 (gene 25302) (Q05941 whole entry, looked up): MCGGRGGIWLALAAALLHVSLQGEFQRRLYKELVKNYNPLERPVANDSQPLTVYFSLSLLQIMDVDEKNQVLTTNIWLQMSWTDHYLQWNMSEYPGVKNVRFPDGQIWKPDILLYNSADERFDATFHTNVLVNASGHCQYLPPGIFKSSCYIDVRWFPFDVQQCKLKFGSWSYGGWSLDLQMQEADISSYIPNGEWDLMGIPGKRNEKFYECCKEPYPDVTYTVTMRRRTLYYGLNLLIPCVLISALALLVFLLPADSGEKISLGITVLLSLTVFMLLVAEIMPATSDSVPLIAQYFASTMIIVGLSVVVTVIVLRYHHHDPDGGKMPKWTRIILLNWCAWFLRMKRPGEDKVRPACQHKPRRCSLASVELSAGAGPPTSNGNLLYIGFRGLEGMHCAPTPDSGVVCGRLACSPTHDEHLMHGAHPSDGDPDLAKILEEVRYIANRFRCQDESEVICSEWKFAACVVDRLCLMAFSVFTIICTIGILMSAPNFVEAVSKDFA
# Sequence of rat Gamma-Aminobutyric Acid Type A Receptor, Non-Selective (GABAR-NonSelective), Gabra1 (gene 29705) (P62813 whole entry, looked up): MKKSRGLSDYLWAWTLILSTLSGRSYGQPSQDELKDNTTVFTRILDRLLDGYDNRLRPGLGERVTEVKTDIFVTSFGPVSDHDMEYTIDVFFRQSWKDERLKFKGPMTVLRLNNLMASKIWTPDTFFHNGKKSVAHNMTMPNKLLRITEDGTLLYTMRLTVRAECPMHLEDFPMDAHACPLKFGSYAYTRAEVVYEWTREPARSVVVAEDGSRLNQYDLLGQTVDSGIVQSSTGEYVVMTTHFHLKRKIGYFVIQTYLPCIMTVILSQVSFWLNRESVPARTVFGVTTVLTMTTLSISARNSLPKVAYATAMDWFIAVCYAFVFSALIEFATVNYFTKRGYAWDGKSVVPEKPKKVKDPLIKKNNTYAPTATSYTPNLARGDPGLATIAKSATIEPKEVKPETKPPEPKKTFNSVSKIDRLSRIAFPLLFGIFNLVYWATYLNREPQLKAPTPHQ
# Sequence of rat Peripheral-type Benzodiazepine Receptor (PBR), Tspo (gene 24230) (P16257 whole entry, looked up): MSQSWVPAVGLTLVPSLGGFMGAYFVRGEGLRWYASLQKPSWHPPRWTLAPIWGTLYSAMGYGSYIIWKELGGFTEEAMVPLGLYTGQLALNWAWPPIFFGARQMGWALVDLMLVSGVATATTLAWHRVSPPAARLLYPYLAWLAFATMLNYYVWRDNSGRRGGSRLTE
# Sequence of human Peripheral-type Benzodiazepine Receptor (PBR), TSPO (gene 706) (P30536 whole entry, looked up): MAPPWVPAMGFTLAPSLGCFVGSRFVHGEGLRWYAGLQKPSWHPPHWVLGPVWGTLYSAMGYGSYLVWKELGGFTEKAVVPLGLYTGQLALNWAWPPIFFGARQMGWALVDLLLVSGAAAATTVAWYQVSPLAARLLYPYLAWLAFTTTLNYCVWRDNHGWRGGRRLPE
compound,measurement,setting,value
COc1cc2ncnc(Nc3cccc(Cl)c3)c2cc1OC,AC50,[1],4.36 µM (active)
same,outcome,[2],inactive
same,outcome,[3],inactive
same,outcome,[4],inactive
O=C(O)c1ccc([N+](=O)[O-])cc1,AC50,[5],4.02 µM (active)
OCCN1CCNCC1,outcome,[6],inactive
CC(C)C[C@H]1C(=O)N2CCC[C@H]2[C@]2(O)O[C@](NC(=O)[C@@H]3C=C4c5cccc6[nH]c(Br)c(c56)C[C@H]4N(C)C3)(C(C)C)C(=O)N12,outcome,[6],inactive
O=C1OC2(c3cc(Br)c(O)c(Br)c3Oc3c2cc(Br)c(O)c3Br)c2c(Cl)c(Cl)c(Cl)c(Cl)c21,AC50,[1],0.0961 µM (active)
O=C=NC1CCC(CC2CCC(N=C=O)CC2)CC1 (centres undefined),AC50,[7],4.47 µM (active)
CC(C)=CCC[C@H](C)CC=O,outcome,[7],inactive
C[Si](O[Si](C)(C)C)O[Si](C)(C)C,outcome,[6],inactive
CCCOCC(C)O (centres undefined),AC50,[1],14.8 µM (active)
O=C(O)C[C@H](O)C[C@H](O)/C=C/c1c(C2CC2)nc2ccccc2c1-c1ccc(F)cc1,AC50,[7],3.55 µM (active)
O=C(Cl)c1cccc(C(=O)Cl)c1,outcome,[6],inactive
CN(C)CCCN,outcome,[6],inactive
OCCOCCOCCOCCO,outcome,[6],inactive
CC(C)(C#N)c1cc(Cn2cncn2)cc(C(C)(C)C#N)c1,outcome,[6],inactive
O=C(O)c1ccc(C(=O)O)cc1,outcome,[6],inactive
CSc1nnc(C(C)(C)C)c(=O)[nH]1,outcome,[8],inactive
CC1(C)[C@@H]2CC[C@@]1(C)[C@H](O)C2,outcome,[6],inactive
CCc1c(C)cc(N)c(CC)c1N,AC50,[1],13 µM (active)
Cc1ccc2sc3cccc(C)c3c2c1,outcome,[1],inactive
C=C(C)C(=O)O,outcome,[6],inactive
CC1=CC(=O)NS(=O)(=O)O1,outcome,[6],inactive
